Results: PubChem BioAssay (NCI)
About 79,000 compounds went through this panel and 15% of them were active in at least one assay; those are over-represented in the sample as a whole. Unmarked numbers belong to inactive results. Active and inactive are the calls of the source. Cut-off read from the data, not from the text of the source: active = growth inhibition above about 70%; inactive = the rest.

What was measured:
[1] = NCI Yeast Anticancer Drug Screen. Data for the rad50 strain (AID 155);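 note: 0% = growth of vehicle-only cultures of the same strain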; details: S. cerevisiae rad50 strain growth inhibition; at 50.0 µM; hits give high values
Summary of the method: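 Relative growth inhibition (compound vs vehicle) was measured in yeast with a defined repair-gene alteration.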

[2] = NCI Yeast Anticancer Drug Screen. Data for the mec2-1 strain (AID 157); details: S. cerevisiae mec2-1 strain, at 50.0 µM, hits give high values
Summary of the method: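 Yeast mec2-1 mutant treated with compound. Readout: growth inhibition vs vehicle controls.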

[3] = NCI Yeast Anticancer Drug Screen. Data for the sgs1 mgt1 strain (AID 161);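 note: 0% = growth of cultures given vehicle only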; details: S. cerevisiae sgs1 mgt1 strain, at 50.0 µM, hits give high values
Summary of the method: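 Read-out: growth inhibition vs vehicle controls. Cells: mutant yeast strain deficient in DNA damage repair.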

[4] = NCI Yeast Anticancer Drug Screen. Data for the cln2 rad14 strain (AID 165);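 note: 0% = growth equal to vehicle treated cultures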; details: S. cerevisiae cln2 rad14 strain, at 50.0 µM, hits give high values
Summary of the method: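 cln2 rad14 yeast strain; compound exposure; growth inhibition read vs vehicle controls.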

[5] = NCI Yeast Anticancer Drug Screen. Data for the bub3 strain (AID 167); details: S. cerevisiae bub3 mutant strain, at 50.0 µM, hits give high values
Summary of the method: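 Screening used yeast with an engineered genetic alteration affecting cell cycle control. Compound-exposed cultures were compared with vehicle cultures, and reduced growth was taken as inhibition.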

[6] = NCI Yeast Anticancer Drug Screen. Data for the mlh1 rad18 strain (AID 175); details: S. cerevisiae mlh1 rad18 strain growth inhibition; at 50.0 µM; hits give high values
Summary of the method: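 Yeast w/ defined DNA-repair lesions; compound exposure; growth vs vehicle controls → % inhibition.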

| Compound | growth inhibition [1] | growth inhibition [2] | growth inhibition [3] | growth inhibition [4] | growth inhibition [5] | growth inhibition [6] |
| --- | --- | --- | --- | --- | --- | --- |
| CSc1ccc2c(c1)Cc1cc(NC(C)=O)ccc1-2 | 8.8% | -9.05% | -4.25% | -12.3% | -11.8% | 1.05% |
| COc1ccc(-c2cc(-c3ccncc3)[nH]c2-c2nccc3ccccc23)cc1 | 94.2% (active) | 82.7% (active) | 97.3% (active) | 79.5% (active) | 73.7% (active) | 85% (active) |
| COc1ccc(C(C)=O)cc1C=O | 1.4% | 9.65% | -2.65% | -13.2% | -20.1% | 16.2% |
| NC(=O)C(=O)C(c1ccccc1)c1ccccc1 | 0.3% | 4.55% | -1.1% | -4.05% | 7.95% | -8.35% |
| Cc1nc(C)c(N2CCN(C#N)CC2)c(=O)[nH]1 | -52.6% | -23.6% | -29.1% | 0.35% | -11.7% | -40.2% |
| C(=N\c1nc2ccccc2s1)/c1cccs1 | -15.7% | -34% | -14.8% | -5.95% | 3.45% | -19.4% |
| CC(=O)n1[nH]c(=O)n(-c2ccccc2)c1=O | -23% | -20.1% | -17.9% | 10.1% | -26.1% | -24.5% |
| O=C(Nc1cc(Cl)ccc1Cl)C(=O)C(c1cnc2ccccc2n1)[N+](=O)[O-] (stereo unspecified) | 12.7% | 6.3% | -23.8% | 36.1% | 34.1% | 13.3% |
| CC(=O)OCc1cocc1COC(C)=O | -17.2% | -36% | 20.4% | -3.2% | -4.1% | 8.3% |
| COC(=O)C1CC(=C(C)C)CCC1=O (stereo unspecified) | 11.1% | 2.15% | 0.4% | 11.2% | 8.7% | -1.7% |
| Cc1cccc([Si](c2ccccc2)(c2ccccc2)c2ccccc2)c1 | -3.7% | -6.35% | -9.2% | -0.75% | -21.6% | 8.8% |
| C[Si](C)(C)O/C=C1\CCCCC1=O | 5.65% | 8.4% | 2.5% | 14.8% | 2.8% | -23.6% |
| CC1(C)OC2OC(COC(=O)c3ccc([N+](=O)[O-])cc3)C3OC(C)(C)OC3C2O1 (stereo unspecified) | -13.6% | -8.45% | -8.85% | -28.1% | 0.85% | -25.4% |
| CCCCC(C(O)c1ccc(C(C)C)cc1)N(CC)CC (stereo unspecified) | 56.2% | 34.1% | 53.9% | 9% | 62.2% | 38% |
| CN(NC(=O)CCCl)C1=NCCCCN1 | -6.6% | -17.9% | -4.95% | 43.5% | -0.5% | 19.4% |
| Cc1cc(/C=N/NC(=O)c2ccccc2NC(=O)c2ccccc2Cl)ccc1O | 20.6% | 9.8% | 39.2% | 11.9% | 9.1% | 34.8% |
| COc1cc2cc(-c3ccc(Cl)c(Cl)c3)[n+](C)cc2cc1OC | 36% | 20.1% | 35.3% | 21.6% | -3.55% | 13.7% |
| O=S(=O)(c1ccccc1)N1CCCN(S(=O)(=O)c2ccccc2)CC1 | -11.9% | -0.45% | 2.15% | 3.1% | 3.35% | 0.7% |
| CC(=O)Nc1cc(-c2ccccc2)cc(-c2ccccc2)c1 | 11.6% | 0.4% | -2.55% | 1.5% | 10.7% | 22.4% |
| CCc1cc2c(oc3c4ccccc4ccc23)c(=O)[nH]1 | -8.95% | -12.6% | -15.7% | -14.3% | -25.4% | -7.55% |
| CSc1ncc2c(n1)-c1ccccc1OC2N1CCOCC1 (stereo unspecified) | -4.95% | 8.1% | -1.65% | -9.55% | -18.4% | 40.7% |

| Compound | growth inhibition [1] | growth inhibition [2] | growth inhibition [3] | growth inhibition [4] | growth inhibition [5] | growth inhibition [6] |
| --- | --- | --- | --- | --- | --- | --- |
| Cc1cc(C)nc(Sc2c([N+](=O)[O-])ncn2C)n1 | 4.1% | -17.3% | -20.9% | 4.65% | 12.6% | -10.3% |
| O=C(Nc1ccc(Cl)c(Cl)c1)c1ccc(Cl)cc1 | 2% | 11.3% | 7.65% | 8.2% | 19.1% | 13% |
| O=C(Nc1ccc(Cl)c(Cl)c1)Oc1ccccc1Cl | -15.2% | -29.6% | -4.9% | -36% | -16.4% | -29.9% |
| CN(C)CC(C(N)=O)C(N)=O | -26.1% | -18.8% | -19.8% | 9.6% | -10.5% | 7.45% |
| CC1Oc2ccc3ccccc3c2C(C)N1C (stereo unspecified) | -0.55% | 1.9% | -6.45% | -4.85% | 1.3% | 16.9% |
| COc1ccc(/C(=N\O)c2nccc3cc(OC)c(OC)cc23)cc1OC | 35.8% | 14.2% | 27.9% | 9% | -2.95% | 18.4% |
| [N-]=[N+]=NC1CCOC(n2cnc3c(N)ncnc32)C1O (stereo unspecified) | -2.05% | -3.95% | 5.55% | -33.5% | -4.6% | 1.85% |
| CCOC(=O)c1nc2ccc(OC)cc2c2c1Cc1ccccc1-2 | -8.55% | -20.9% | -22.1% | 8.3% | 0.55% | -24.4% |
| COc1csn[n+]1-c1ccc(C)cc1 | 7.7% | 3.65% | 9.45% | 7.5% | 14.8% | 9.65% |
| CC1C[P+](c2ccccc2)(c2ccccc2)Cc2ccccc21 (stereo unspecified) | 3.4% | 9.75% | -8.25% | -13.4% | -1.85% | 4.6% |
| C(#[C][Sn]([c]1ccccc1)([c]1ccccc1)[c]1ccccc1)c1ccccc1 | 98.3% (active) | 95.5% (active) | 97.8% (active) | 98.5% (active) | 98.8% (active) | 98.6% (active) |
| CSCCCN(CCCSC)CCCSC | -12.6% | -12.9% | -0.3% | 5.5% | 4.5% | -26.6% |
| C/C(=N\N=Nc1ccc(N(C)C)cc1)c1ccccc1 | 1.6% | -3.3% | -5.25% | 15.9% | 29.2% | 9.1% |
| CC(=O)Nc1cc(F)c(N=Nc2ccc(F)cc2)c(F)c1 | 5.3% | -0.6% | 13.4% | -36.9% | -16.1% | 3.45% |
| Nc1ccc(C(=O)Nc2ccccn2)cc1 | -9.1% | -9.55% | -13.4% | -27.6% | 3.1% | -2.55% |
| O=C(O)C1CCCCC1C(=O)Nc1ccc(Cl)c(Cl)c1 (stereo unspecified) | 5.75% | 20.1% | -5.65% | -4.15% | 13.6% | -48.1% |
| C/C=C/C=C1/OC(C)=C(C(=O)OCC)C1=O | 7.95% | -15.6% | 6.55% | 11.4% | -8.95% | -1.9% |
| CCOC(=O)C1C(NNC(N)=O)CN(C(=O)OCC)C1C(=O)OCC (stereo unspecified) | -9.2% | -5.8% | -15.9% | 0.4% | 8.45% | 10.4% |
| O=C(OCCO)c1ccc(O)c(O)c1 | 14.6% | -4.65% | 3.1% | -25.8% | -6.1% | 7.55% |
| O=C(CCl)OCc1ccc(Cl)cc1 | 4.5% | 2.55% | -3.75% | -27.8% | 1.25% | -9.45% |
